# CYP2C19 activ: activators of human cytochrome P450 2C19 | P33261 | recombinant CYP2C19, luciferin-H EGE luminescence; active compounds read high; 0 = fully inhibited enzyme, 1 = untreated enzyme | activation factor at 5 µM | 96,000 tested, under 10 active | AID 1025;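 active = activation factor of at least 2 at 5 µM in the primary screen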;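 also: 0 = wells with 2.5 mM tranylcypromine and 1 = vehicle-only wells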
# Target sequence (P33261 whole entry, looked up): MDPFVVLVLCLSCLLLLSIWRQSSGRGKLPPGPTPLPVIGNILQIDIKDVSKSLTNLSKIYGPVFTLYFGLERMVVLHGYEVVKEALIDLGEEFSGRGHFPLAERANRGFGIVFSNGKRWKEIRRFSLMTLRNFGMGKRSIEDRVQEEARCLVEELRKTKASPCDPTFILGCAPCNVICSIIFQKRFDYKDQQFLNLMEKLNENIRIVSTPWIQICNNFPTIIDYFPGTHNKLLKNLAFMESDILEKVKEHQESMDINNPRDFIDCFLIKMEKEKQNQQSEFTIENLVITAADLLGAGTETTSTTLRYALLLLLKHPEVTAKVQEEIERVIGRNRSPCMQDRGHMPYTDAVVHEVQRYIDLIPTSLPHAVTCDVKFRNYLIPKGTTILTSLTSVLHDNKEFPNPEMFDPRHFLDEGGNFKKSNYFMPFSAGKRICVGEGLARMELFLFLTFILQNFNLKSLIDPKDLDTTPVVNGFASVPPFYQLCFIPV
# CYP2C9 inhib: human CYP2C9 inhibition; P11712; CYP2C9 Supersomes, luciferin-H conversion, luminescence; inhibition, % at 5 µM; hit rate 20% among 96,000; AID 777;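 active = blocking of liver enzyme CYP2C9 beyond about 50% at 5 µM, limit read from the data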
# CYP2C9 act: increases human cytochrome P450 2C9 activity; activation factor at 5 µM; recombinant CYP2C9, luciferin-H conversion, luminescence; active compounds read high; factor 1 = untreated enzyme, 0 = blocked; AID 1024; P11712; hit rate 1.4% among 96,000;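 active = activation factor of 2 or more for CYP2C9 at a 5 µM dose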;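 also: 0 = sulfaphenazole-blocked wells and 1 = vehicle-only wells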
# CYP2C19 inh: blocks human cytochrome P450 2C19; CYP2C19 Supersomes, luciferin-H EGE luminescence, 30 min; inhibition, % at 5 µM; hit rate 21% among 96,000;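 active = CYP2C19 inhibition above a set limit at 5 µM in the primary screen, cut at about 50% in these data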;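 also: plate controls were negative control wells for no effect and 2.5 mM tranylcypromine positive control for full effect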
# PLAP act: activators of human placental alkaline phosphatase; hit rate 1.2% among 96,000; activation fold at 20 µM; purified PLAP enzyme, luminescent substrate read-out; active compounds read high; P05187; in the data active = activation fold above about 2
# Active calls of the source: *; . = no result given. In the library only some 31% were active in any assay of this set; here they are far more common.
SMILES,CYP2C19 activ,CYP2C9 inhib,CYP2C9 act,CYP2C19 inh,PLAP act
Cc1ccc(C2CC(=O)NC(SCC(=O)Nc3nccs3)=C2C#N)cc1 (stereo not given),0.7,65*,0.3,28,1.6
COc1ccc(CNC(=O)CSc2nnnn2-c2ccccc2)cc1,0.1,73*,0.3,89*,0.7
CCOP(=O)(c1ccccc1)c1nc(-c2ccccc2C)oc1N1CCCCC1 (stereo not given),0.9,10,0.9,8,1.8
C[C@H](NC(=O)OC(C)(C)C)c1nnc(SCC(=O)c2ccc(Cl)cc2)o1,0.8,21,0.8,22,1.2
Nc1nnc(SCc2ccccc2F)n1-c1ccccc1,0.2,-7,1.1,75*,1.2
C=CCn1c(SCC(=O)Nc2cccc(C(=O)OC)c2)nnc1C(C)NC(=O)c1cccs1 (stereo not given),0.3,82*,0.2,71*,1.8
O=C(NCCc1ccncc1)Nc1cccc(Cl)c1,0,98*,0,98*,1.1
COc1cc(NC(=O)CN(C)S(=O)(=O)c2ccc3c(c2)CCC(=O)N3)cc(OC)c1,0.7,62*,0.4,28,1.5
CC(C)C12CCC(C(=O)O)C(C1)C(=O)O2 (stereo not given),.,.,.,.,1
N#Cc1c(-c2ccco2)cc(-c2ccc(F)cc2)nc1N,0.9,29,0.7,9,0.9
COC(=O)c1nc2n(n1)C(c1ccc(OC)c(OC)c1OC)C1=C(CCCC1=O)N2 (stereo not given),1.1,28,0.7,-13,1.4
COc1ccc(CNC(=O)Cn2nc(-c3ccc4c(c3)OCCO4)ccc2=O)cc1,0.7,60*,0.4,26,0.9
Cc1cc(C)c2c(n1)nn1c(N3CCN(Cc4ccccc4)CC3)cc(C)nc21,0.8,41,0.6,17,2.1*
CC1(C)CC(=O)C=C(NC2CCCCCC2)C1,1,5,1,2,0.9
CSc1nc(C)c2c(n1)OC(CN1C(=O)c3ccccc3C1=O)C2 (stereo not given),0.9,15,0.8,7,0.9
COC(=O)c1ccc(NC(=O)Cn2nc(SC)n(N)c2=S)cc1,0.8,8,0.9,23,0.9
c1ccc(COc2cccc(CNn3cnnc3)c2)cc1,0.5,9,0.9,50*,0.9
Cc1nc2cc(-c3cccc(Cl)c3)nn2c(N2CCN(C(=O)c3ccco3)CC2)c1C,0.3,86*,0.1,73*,1.7
O=C(C1CC1)N1CCN=C1SCc1ccc(F)cc1,0.1,12,0.9,91*,1
Cc1ccc(CN2CCN(CC(=O)NC(C)c3ccc4c(c3)OCCO4)C2=O)cc1 (stereo not given),0.6,33,0.7,40,1.2
COC(=O)c1cccc(N(C(=O)c2cnccn2)C(C(=O)NCc2ccccc2)c2ccco2)c1 (stereo not given),0.3,48,0.5,71*,1.6
O=C(CCCSc1nnnn1-c1cccc2ccccc12)c1ccc(F)cc1,0.8,-142,2.4*,20,1
Nc1ccccc1-c1nnc(SCc2ccccc2Cl)[nH]c1=O,0.6,88*,0.1,43,1.4
CSc1cccc(NC(=O)CSc2nc3ccccc3o2)c1,0.5,38,0.6,53*,0.9
CCc1nnc(NC(=O)CSc2nnc(CSc3nc(C)cc(C)n3)o2)s1,1,21,0.8,2,1.1
SMILES,CYP2C19 activ,CYP2C9 inhib,CYP2C9 act,CYP2C19 inh,PLAP act
CCOC(=O)c1c(NC(=O)CSc2nnc(-c3ccco3)o2)sc(C)c1C,0.8,48,0.5,21,1.2
CCOC(=O)Nc1ccc2c(c1)Nc1ccccc1S2,1,15,0.9,0,1.1
CC(C)NC(=O)CCCOc1ccc(Cl)cc1Cl,0.4,25,0.8,59*,1
Cc1ccc(-c2csc3ncnc(OCC(=O)NC(=O)NCc4ccco4)c23)cc1,0.5,49,0.5,50*,1.7
COC(=O)c1cccc(NC(=O)c2nn(C)c(=O)c3ccccc23)c1,0.7,55*,0.5,28,1.6
CCOc1ccc2nc(SC(C)C(N)=O)[nH]c2c1 (stereo not given),0.6,18,0.8,45,0.9
CC1(C(=O)N(CC(=O)NC2CCCC2)Cc2ccco2)CC(=O)N=C2C=CC=CN21 (stereo not given),1.1,-8,1.1,-5,0.9
COc1ccc(-c2csc(N(CC3CCCO3)C(=O)c3ccco3)n2)cc1 (stereo not given),1.1,-1,1,-6,1
CCOc1ccc(C2CC(c3cccc(OC)c3)Nc3ncnn32)cc1 (stereo not given),0.2,95*,0,79*,1.6
CN1CCN(C(=O)c2cc3nc(-c4ccccc4)cc(-c4ccccc4)n3n2)CC1,0.6,42,0.6,41,1.7
O=C(CSc1nncs1)Nc1ccc2c(c1)OCCO2,1.1,-6,1.1,-5,1
O=C(NNC(=O)c1sccc1-n1cccc1)c1cccc(Cl)c1,0.9,11,0.9,14,1.5
CCCCOc1cccc(C(=O)N(Cc2cccs2)C2CCS(=O)(=O)C2)c1 (stereo not given),0.8,15,0.8,20,1.4
COc1cc(C(c2c(C)[nH][nH]c2=O)c2c(C)[nH][nH]c2=O)ccc1OCc1ccc([N+](=O)[O-])cc1,0.6,-37,1.4,45,2.6*
CCOC(=O)c1ccc(NC(=S)NCC(O)c2ccccc2)cc1 (stereo not given),0.7,34,0.7,28,1
CC(C)NC(=O)NC(=O)CSc1nnc(COc2ccccc2F)n1C(C)C1CC2CCC1C2 (stereo not given),0.8,42,0.6,20,1.3
CCOC(=O)N1CCN(C(=S)NCCOC)CC1,0.9,-4,1,7,1
CC1CCCCN1C(=O)Cn1c(=O)n(C2CCCCC2)c(=O)c2ccccc21 (stereo not given),0.9,30,0.7,5,0.9
COc1ccc2ccccc2c1C(O)c1nccn1C (stereo not given),0.7,41,0.6,28,2*
Cn1cc(C(=O)c2ccc(Cl)cc2Cl)cc1C(=O)N/N=C(\N)COc1ccccc1,1,19,0.8,2,1.5
Cc1[nH]n(-c2ccccc2)c(=O)c1C=Nc1cnc2ccccc2c1,0.9,-2,1,11,2.1*
O=C(Cn1nnc(-c2ccccc2NC(=O)c2cccs2)n1)Nc1ccccc1,0.8,76*,0.2,23,1.2
Cc1ccc(CCN2CC(C(=O)NCCCN3CCOCC3)CC2=O)cc1 (stereo not given),1.1,-10,1.1,-9,1.1
CCOC(=O)c1ccc(Cn2c(-c3ccccc3)nnc2-c2ccccc2)o1,0.7,58*,0.4,31,1.4
Cc1ccc2nc(Nc3nc(CSc4nnnn4-c4ccccc4)cc(=O)[nH]3)nc(C)c2c1,0.3,80*,0.2,67*,2.8*
Nc1nnnn1CC(=O)OCc1cccc(Br)c1,0.6,-160,2.6*,36,1
C=CCc1ccc(OCc2ccc(C(=O)OC)o2)c(OC)c1,0.6,68*,0.3,44,0.9
COc1ccc2nc(NC(=O)C3CCN(S(=O)(=O)c4cccc5nsnc45)CC3)sc2c1,0.5,9,0.9,48,1.2
CCOc1ccccc1C(=O)NC1CC2CCCC(C1)N2C1CC1 (stereo not given),0.8,69*,0.3,22,1.4
CN1CCN(S(=O)(=O)c2cc([N+](=O)[O-])ccc2N2CCCCCC2)CC1,0.4,16,0.8,56*,1.2
